Measured values taken from PubChem BioAssay (NCI).
About 83,000 compounds went through this panel and 20% of them were active in at least one assay; those are over-represented in the sample as a whole.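 The test compound was applied at a single concentration to cells in 96-well plates for 48 hours, and percent growth was recorded.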 Unmarked numbers belong to inactive results. Active and inactive are the calls of the source. Rule for the calls: active = growth percent below 10; inactive = the rest.

System: SF-268 CNS
Test: NCI-60 one-dose screen, 48 h (100 = growth as untreated, 0 = no growth, -100 = all killed)
Details: 10 µM unless noted

SMILES	growth
O=NN1CCCc2cccc(O)c21	27.8%
Fc1ccc2c(c1)c(-c1nc(-c3c[nH]c4ncccc34)cs1)cn2CCN1CCOCC1	56.6%
CC(=O)Nc1nc2c(s1)CC[C@@]1(C)C2=CC[C@H]2[C@@H]3CC[C@H](O)[C@@]3(C)CC[C@@H]21	73.4%
CN(C)CC(C(=O)Cc1ccccc1)c1ccccc1 (configuration not stated)	30.6%
CCOC(=O)[C@@H](C)C[C@H](Cc1ccccc1)NC(=O)c1csc([C@@H](C[C@H](C(C)C)N(C)C(=O)[C@H](CCC(C)C)NC(=O)[C@H]2CCCCN2C)OC(C)=O)n1	22.1%
CCCCCCCCCCCCCCCCCC1OC[C@H](COC(=O)O[C@@H](C(=O)O[C@H]2C[C@@]3(O)[C@@H](OC(=O)c4ccccc4)[C@@H]4[C@]5(OC(C)=O)CO[C@@H]5C[C@H](O)[C@@]4(C)C(=O)[C@H](OC(C)=O)C(=C2C)C3(C)C)[C@@H](NC(=O)c2ccccc2)c2ccccc2)O1 (some centres not stated)	73.3%
c1cnc2[nH]cc(-c3csc(-c4cn(CCCCN5CCCCC5)c5ccccc45)n3)c2c1	86.1%
C=C1C[C@](OC)([C@H](O)C(=O)N[C@@H](OC)[C@@H]2C[C@@H](O)C(C)(C)[C@@H](C[C@@H](COC)OC)O2)O[C@H](C)[C@@H]1C	-32.4% (active)
O=C(Nc1ccc(O)cc1)C(Cl)(Cl)Cl	101%
Cc1c(NS(=O)(=O)c2ccccc2)ccc([N+](=O)[O-])c1Cl	75.9%
CCCCN1CCCC[C@@H]1C(=O)N[C@H](C(=O)N(C)[C@H](C[C@@H](OC(C)=O)c1nc(C(=O)NC2CCC(C(=O)OC)CC2)cs1)C(C)C)C(C)C (some centres not stated)	48.8%
Cn1cc(-c2csc(-c3cn(CCCCN4CCCCC4)c4ccc(F)cc34)n2)c2cccnc21	72%
CC1=C(CN)C2=C(C)C3(CC3)[C@@](C)(O)C(=O)C2=C1	72.1%
CC(=O)O[C@H]1C(=O)[C@@]2(C)[C@H]([C@H](OC(=O)c3ccccc3)[C@]3(O)C[C@H](OC(=O)[C@H](OC(=O)OC[C@H]4COC(C)(C)O4)[C@@H](NC(=O)c4ccccc4)c4ccccc4)C(C)=C1C3(C)C)[C@]1(OC(C)=O)CO[C@@H]1C[C@@H]2O	29.7%
Cn1cc(-c2csc(-c3cn(CCN4CCOCC4)c4ccc(F)cc34)n2)c2cccnc21	41.7%
Brc1ccc2c(c1)c(-c1nc(-c3c[nH]c4ncccc34)cs1)cn2CCN1CCOCC1	65.4%
COC(=O)[C@@H](C)C[C@H](Cc1ccccc1)NC(=O)c1csc([C@@H](C[C@H](C(C)C)N(C)C(=O)[C@@H](NC(=O)[C@H]2CCCCN2C)C2CCCCC2)OC(C)=O)n1	8.92% (active)
CC(=O)OC1CCC2(C)C(CCC3C2CC(=O)C2(C)C3CC(Sc3ccc(N(CCCl)CCCl)cc3)C2C(C)=O)C1 (configuration not stated)	85.9%
COc1ccc(S(=O)(=O)N(Cc2ccc3c(c2)C=CC(C)(C)O3)c2ccccc2)cc1OC	87.4%

SMILES	growth
CC[C@H](C)[C@H](NC(=O)[C@H]1CCCCN1C)C(=O)N(C)[C@H](CC(=O)c1nc(C(=O)N[C@@H](Cc2ccccc2)C[C@H](C)C(=O)O)cs1)C(C)C	84.2%
COC(=O)[C@@H](C)C[C@H](Cc1ccccc1)NC(=O)c1csc([C@@H](C[C@H](C(C)C)N(C)C(=O)[C@@H](NC(=O)C23CC(NC(C)=O)(C2)C3)C2CC2)OC(C)=O)n1	55.6%
O=C1CC2(CC3(Cl)C(Cl)=C(Cl)C2(Cl)C3(Cl)Cl)C(=O)O1 (configuration not stated)	114%
C[n+]1c(/C=C/c2ccc(N(CCCl)CCCl)cc2)sc2ccccc21	57.7%
CC[C@H](C)[C@H](NC(=O)NC(C)(C)C)C(=O)N(C)[C@H](C[C@@H](OC(C)=O)c1nc(C(=O)N[C@@H](Cc2ccccc2)C[C@H](C)C(=O)OC)cs1)C(C)C	21.8%
CCCCCCCC[N+](C)(CCCCCCCC)CCCCCCCC	-100% (active)
CC(=O)O[C@H]1C(=O)[C@@]2(C)[C@H]([C@H](OC(=O)c3ccccc3)[C@]3(O)C[C@H](OC(=O)[C@H](OC(=O)OC[C@@H]4COC(C)(C)O4)[C@@H](NC(=O)c4ccccc4)c4ccccc4)C(C)=C1C3(C)C)[C@]1(OC(C)=O)CO[C@@H]1C[C@@H]2O	32%
CC(=O)O[C@H]1C(=O)[C@@]2(C)[C@H]([C@H](OC(=O)c3ccccc3)[C@]3(O)C[C@H](OC(=O)[C@H](OC(=O)OCC4COC(C)(C)O4)[C@@H](NC(=O)c4ccccc4)c4ccccc4)C(C)=C1C3(C)C)[C@]1(OC(C)=O)CO[C@@H]1C[C@@H]2O (some centres not stated)	61.1%
CC[C@H](C)[C@H](NC(=O)C12CC(NC(C)=O)(C1)C2)C(=O)N(C)[C@H](C[C@@H](OC(C)=O)c1nc(C(=O)N[C@@H](Cc2ccccc2)C[C@H](C)C(=O)OC)cs1)C(C)C	27.2%
CCn1cnc2c(Nc3cccc(Cl)c3)nc(N[C@@H]3CCCC[C@@H]3N)nc21	0.266% (active)
O=C(O)C1C(C(=O)O)C2(Cl)C(Cl)=C(Cl)C1(Cl)C2(Cl)Cl.[Hg] (configuration not stated)	97.5%
CC[C@H](C)[C@H](NC(=O)[C@H]1CCCCN1C)C(=O)N(C)[C@H](C[C@@H](OC(C)=O)c1nc(C(=O)N[C@@H](Cc2ccccc2)C[C@H](C)C(=O)OC)cs1)C(C)C	31.2%
CN1C(=O)C(=Cc2cn(CCCCCCn3c4ccccc4c(=O)c4ccccc43)c3ccccc23)C(=O)N(C)C1=O	94.6%
CC(C)(C)C(=O)OCOP(=O)(OCOC(=O)C(C)(C)C)C1CCCN(O)C1=O (configuration not stated)	4.35% (active)
COC(=O)[C@@H](C)C[C@H](Cc1ccc2ccccc2c1)NC(=O)c1csc([C@@H](C[C@H](C(C)C)N(C)C(=O)[C@@H](NC(=O)[C@H]2CCCCN2C)C(C)C)OC(C)=O)n1	29.4%
C=C1C(=O)O[C@H]2[C@H]1CC/C(COC(=O)C(=O)c1cn(Cc3ccccc3)c3ccccc13)=C\CC[C@@]1(C)O[C@@H]21	-57.5% (active)
CN(CCCCN(C)CCOS(C)(=O)=O)CCOS(C)(=O)=O	66.4%
NC(=O)CNc1ccc([As]=[As]c2ccc(NCC(N)=O)cc2)cc1 (configuration not stated)	24.6%
